These results are taken from PubChem BioAssay (EPA / NIEHS).

Each structure is given as a SMILES string. Values joined by “and” are separate entries in the source; they are usually repeats but may differ in a detail not shown here. Equal values may be shown once. The source holds several records for some structures; these can differ, active in one and inactive in another. Active and inactive are the calls of the source. Rule for the calls: active = hit-call score of the fitted dose curve at least 0.9, where 1 is the maximum; inactive = score below 0.9.

As usually defined, the AC50 is the concentration giving half of the maximal activity seen.

The assay can be described thus: ATG_TCF_b_cat_CIS: Attagene CIS-FACTORIAL HepG2 Assay for human T-Cell-Factor with beta-catenin (TCF/b-cat) (AID 2282965). Particulars: HepG2 TCF/beta-catenin cis-reporter transcription, actives raise or lower the signal. As to the method: ATG_CIS is a cell-based, multiplexed-readout assay that uses HepG2, a human liver cell line, with measurements taken at 24 hours after chemical dosing in a 24-well plate.ATG_TCF_b_cat_CIS is one of 52 assay component(s) measured or calculated from the ATG_CIS assay. It is designed to make measurements of mRNA induction, a form of inducible reporter, as detected with fluorescence intensity signals by Reverse transcription polymerase chain reaction (RT-PCR) and Capillary electrophoresis technology.Data from the assay component ATG_TCF_b_cat_CIS was analyzed into 1 assay endpoint. This assay endpoint, ATG_TCF_b_cat_CIS, was analyzed with bidirectional fitting relative to DMSO as the negative control and baseline of activity. Using a type of inducible reporter, measures of mRNA for gain or loss-of-signal activity can be used to understand the reporter gene at the transcription factor-level as they relate to the gene TCF7 and TCF7L2 and LEF1 and TCF7L1. Furthermore, this assay endpoint can be referred to as a primary readout, because this assay has produced multiple assay endpoints where this one serves a reporter gene function. To generalize the intended target to other relatable targets, this assay endpoint is annotated to the dna binding intended target family, where the subfamily is HMG box protein.
Human liver HepG2 cells are transiently transfected with multiple reporter transcription units (MRTUs) in 6-well plates using FuGene 6 reagent (Roche; 3 ml FuGene/1 mg DNA). The MRTU constructs are regulated by a cis-regulating element (promoter). […] A major difference between the CIS and TRANS system is that in CIS activities of endogenous TFs are measured, whereas the TRANS assay evaluates changes in activities of exogenous, chimeric NR-Gal4 proteins. […] At the end of 24 hour incubation, total RNA was isolated using TriZol reagent (Invitrogen). The isolated RNA is then reverse-transcribed using oligo(dT) primer and Mo-MLV reverse transcriptase (Invitrogen) with DNAse I (Ambion) treatment for 30 min. The one-tenth of the produced cDNA was amplified by PCR using Taq DNA polymerase (Invitrogen) and two reporter sequence-specific primers. The PCR products were fluorescently labeled by primer extension with 6-arboxyfluorescein (6-FAM) 5'-labeled reporter sequence-specific primer (2 min at 95 C, 20 s at 68 C and 10 min at 72 C) and these products were digested with 5U of HpaI (New England Biolabs) for 2h at 37 C. The fragments were purified using Qiaquick PCR columns (Qiagen), analyzed on an ABI 3130xL genetic analyzer (Applied Biosystems) with peak positions identified by using a set of X-rhodamine (ROX)-labeled MapMarker1000 molecular weight standards (BioVentures). The raw capillary electrophoresis data was processed using Attagraph software (Attagene).
In the case of `COc1cccc([C@H](O)C2CCN(CCc3ccc(F)cc3)CC2)c1OC`, the AC50 was 100 µM (active).
As for `CC(O)CC(C)(C)O` (stereo not given), the result was inactive.
`Cc1ncc(CO)c(CO)c1O`: the outcome was inactive.
For the compound `CCCCCCCCCCCCO`, the call was inactive.
Still for that read-out and setting: the result for `CC(C)(C)c1csc(-c2cc3cc(OCc4ccccc4CC(=O)O)ccc3o2)n1` reads “inactive”.
With `O=C(O)Cc1cc(I)c(Oc2ccc(O)c(I)c2)c(I)c1`, the half-maximal activity concentration (AC50) is 51.2 µM (active) and the call was inactive.
With `OCCO`, the result was inactive.
For `CC(C)(C)c1cc(/C=C2\SC(N)=NC2=O)cc(C(C)(C)C)c1O`, the AC50 was 16.3 µM (active).
Take `CCCCCCCCN(C)CCCCCCCC`: the result was inactive.
`Oc1ccc2ccccc2c1`: the half-maximal activity concentration (AC50) is 77.3 µM (active) and 100 µM (active).
Take `O=c1[nH]sc2ccccc12`: the AC50 is 44.4 µM (active).
Take `CC1(C)NC(=O)N(c2ccc([N+](=O)[O-])c(C(F)(F)F)c2)C1=O`: the call was inactive.
Same read-out and setting: the result for `O=C(O)c1ccccc1-n1cc(C(=O)O)c(=O)c2cc(Nc3c(F)cc(F)cc3Cl)c(Cl)cc21` reads “inactive”; that for `CCO[Si](CCCNC(N)=O)(OCC)OCC`, “inactive”.
Regarding `CN(C)c1ccc(C(=C2C=CC(=[N+](C)C)C=C2)c2ccc(N(C)C)cc2)cc1`, the AC50 is 2.96 µM (active).
With `Cc1cn([C@H]2C[C@H](N=[N+]=[N-])[C@@H](CO)O2)c(=O)[nH]c1=O`, the result was inactive.
On to `O=C=NCCCCCCN=C=O`, for which the result was inactive.
Consider `CCCCOC(=O)c1ccc(O)cc1`, for which the compound was classed as inactive and the AC50 is 100 µM (active).
As to `CCCCCCCC[Si](OCC)(OCC)OCC`, the compound was classed as inactive; the concentration at half-maximal activity (AC50) is 68.9 µM (active) and 100 µM (active).
Regarding `C[C@]12CC[C@@H]3c4ccc(O)cc4CC[C@H]3[C@@H]1CC[C@H]2O`, the AC50 was 27.3 µM (active) and the result was inactive.
Regarding `Cc1c2ccccc2c(C)c2c1ccc1ccccc12`, the half-maximal activity concentration (AC50) was 53.4 µM (active).
Consider `CCCC(=O)OCCC(C)C`, for which the result was inactive.
The same measure, in the same setting: the result for `CCCCCCCCCCCO` reads “inactive”; that for `Cc1ccc2oc(CN(Cc3ccccc3)C(=O)Nc3c(F)cc(F)cc3F)c(-c3ccc(Cl)cc3)c2c1`, “inactive”; that for `c1ccc2ccccc2c1`, “inactive”.
Take `COc1cc(C(=O)NC2CCN(C)CC2)ccc1Nc1ncc2c(n1)N(C1CCCC1)CC(F)(F)C(=O)N2C`: the half-maximal activity concentration (AC50) is 4.26 µM (active).
Regarding `Clc1ccccc1C(c1ccccc1)(c1ccccc1)n1ccnc1`, the compound was called inactive.
Still for that read-out and setting: the value for `CCCCCCCCOc1ccc(C(=O)c2ccccc2)c(O)c1` was “inactive”.
Same read-out and setting: the value for `CCCOC(=O)c1cc(O)c(O)c(O)c1` was “inactive”.
As for `CCCCCc1ccc(N)cc1`, the AC50 is 8.92 µM (active) and 6.2 µM (active) and 19.5 µM (active); the call was inactive.
Consider `CCN(Cc1cccnc1)C(=O)c1cccc(Cl)c1[C@]1(C)C(=O)N(Cc2ccc(OC)cc2OC)c2ccc(Cl)cc21`, for which the half-maximal activity concentration (AC50) is 5.44 µM (active).
Turning to `O=C(O)Cn1c(=O)n(Cc2ccc(Br)cc2F)c(=O)c2ccc(Cl)cc21`, the compound was called inactive.
The same measure, in the same setting: the value for `CCCCOC(=O)CC(CC(=O)OCCCC)(OC(C)=O)C(=O)OCCCC` was “inactive”.
Same read-out and setting: the result for `Cc1cc2c(cc1C(F)(F)F)N(C(=O)Nc1ccc(Oc3cccnc3C)nc1)CC2` reads “inactive”; that for `O=C(OCCCCCCOC(=O)c1ccccc1)c1ccccc1`, “inactive”.
